# Compound activity as filed in PubChem.
# p53null 32C tox: p53 null cell cytotoxicity, permissive temperature | H1299-neo p53 null cells, ATP luminescence, 24 h, 32C | Potency, µM (highest dose often 46.1 µM), inactives show at the highest dose activity change, negative = cytotoxicity, hits mostly cytotoxic | hit rate 0.62% among 55,000;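 also: 0% = DMSO only and -100% = full killing by 100 µM tamoxifen; nearly all actives have a fitted effect of over 55% in size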
#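 Cells lacking p53 (H1299-neo) are plated at 600 per well and allowed to settle overnight at 37C. Test compounds (up to 46 uM) are added and held 24 hours at 32C, then ATP is quantified by luminescence.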
# p53null 39C kill: p53 null cell cytotoxicity, nonpermissive temperature; H1299 p53-null (neo) cells, 39C, ATPlite viability, 24 h; AID 904; hit rate 0.97% among 55,000; Potency, µM (series often up to 46.1 µM), for inactives: at the top dose activity, negative = cell killing, most hits filed as cytotoxic;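 also: 0% = DMSO only and -100% = full killing by 100 µM tamoxifen; nearly all actives have a fitted effect of over 50% in size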
#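 Cells seeded at 600/well, 37C overnight. Compound added (up to 46 uM), plates shifted to 39C for 24 hr. ATPlite added, luminescence read after 20 min at room temperature.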
# NTMT1 inhibitor: blocks human N-terminal methyltransferase 1 activity; Potency, µM (top dose mostly 114 µM), inactives show top-dose activity change, negative = inhibition, usual class: inhibitors; Q9BV86; hit rate 2.5% among 59,000; NTMT1 MTase-Glo SAH luminescence, purified enzyme;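 also: plate controls were DMSO vehicle for no effect and no enzyme for full effect; nearly all actives have a fitted effect of over 65% in size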
# Target sequence (Q9BV86 whole entry, looked up): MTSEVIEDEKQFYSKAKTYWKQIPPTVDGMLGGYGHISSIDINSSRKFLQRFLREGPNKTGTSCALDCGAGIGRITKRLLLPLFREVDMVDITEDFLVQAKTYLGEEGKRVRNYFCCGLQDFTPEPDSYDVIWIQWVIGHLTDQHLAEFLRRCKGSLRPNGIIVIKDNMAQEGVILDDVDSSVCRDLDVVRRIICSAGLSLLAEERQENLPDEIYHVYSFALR
# SKOV3 invasion: blocks SKOV3ip1 adhesion and invasion in omental model; Potency, µM (doses to about 45.8 µM), inactives show at the highest dose activity change, negative = inhibition, hits mostly inhibitors; SKOV3ip1-GFP adhesion/invasion on 3D omental model, fluorescence; AID 1963576; hit rate 0.1% among 46,000;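 also: plate controls were DMSO wells for no effect and tomatine positive control wells for full effect; nearly all actives have a fitted effect of over 65% in size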
#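 qHTS, 4-pt dose (0.36-46 umol/L); SKOV3ip1-GFP, 1,200 cells/well, no FBS; primary omental fibroblast/mesothelial co-culture 48 h pre-grown; 2 h RT + 16 h 37 C; PBS wash, 4% PFA; GFP count 488/509 nm.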
# Active calls of the source: *; i = inactive; ? = inconclusive; . = no result shown; ! = a repeat was not active; [ ] = dose if it differs, or a comment. Shown is part of a subset that was picked to be rich in hits. Calls follow the shape of the dose curve; as a rule, active = well fitted curve in the direction sought with a large enough effect; inconclusive = small, poorly fitted or top-dose-only effect, or another doubt; inactive = no such curve, though single readings can be large; an effect the other way counts as inactive or inconclusive. Potency is read from the fitted curve at half-maximal effect.
SMILES,p53null 32C tox,p53null 39C kill,NTMT1 inhibitor,SKOV3 invasion
COc1ccc(OCC(O)Cn2c(=N)n(CCN3CCCCC3)c3ccccc32)cc1 (stereo not drawn),-5.7%,?,-6.9%,?
CNc1oc(-c2cccc(Cl)c2)nc1C#N,.,.,-3.0%,.
CCN(CCN(C)C)C(=O)CNCc1cc(C(N)=O)ccn1,.,.,6.8%[57.5 µM],.
CC(C)Oc1ccc(C(=O)Nc2nnc(SCC(=O)N3CCOCC3)s2)cc1,0.562µM*,0.631µM*,.,.
Cc1ccc2scc(N3CCCCC3C)c(=O)c2c1 (stereo not drawn),12.6µM*,15.8µM*,-7.3%,3.5%
COc1ccc(Cn2c(-c3ccc(OC)cc3)nc3ccccc32)cc1,-1.5%,-1.1%,.,.
O=C(NO)c1cnc(NC2(c3ccccc3)CC2)nc1,.,.,11.0%,.
CCOc1ccc(/C=C2\SC(=O)N(CCN)C2=O)cc1,.,.,-12.0%,.
CC(C)(C)c1ccc(NC(=O)C2CCCN(c3cnccn3)C2)cc1 (stereo not drawn),-6.1%,-11.6%,89.1µM*,-7.8%
CCCSc1ncc(Cl)c(C(=O)N(Cc2ccccc2)c2ccc(OC)cc2)n1,24.6%,48.1%,2.4%,?
Cc1cc(N2CCN(c3ccccc3F)CC2)n2cnnc2n1,-4.9%,-15.8%,-1.2%,-2.2%
CCN(CC)CCOc1ccc(Cc2ccccc2)cc1,.,.,31.6µM*!,-5.9%
CC(=O)Nc1cc2c(s1)CNCC2,.,.,6.5%,.
COc1ccc(Br)cc1CC1C(=O)Nc2ccccc21 (stereo not drawn),3.8%,9.1%,25.1µM*,-20.5%
O=C1NC(=O)C(c2ccccc2[N+](=O)[O-])=C1Nc1ccc(O)c(Cl)c1,.,.,44.7µM*!,5.6%
COCCNc1cc(NC(=O)N2CCCc3cc(CN4CCN(C)CC4=O)c(C=O)nc32)ncc1C#N,.,.,19.9%[29.8 µM],.
Cc1ccc(Nc2ncnc3c2nc2n3CCCC2)c(Br)c1,?,11.2µM*,?,-5.9%
CCCc1ncc(C[n+]2ccccc2C)c(N)n1,.,.,35.5µM*,.
N#Cc1ccccc1NC(=O)c1ccc2c(Cl)c3c(nc2c1)CCCC3,0.6%,22.6%,.,.
Cc1ccc(C)c(NS(=O)(=O)c2ccc3c4c(cccc24)C(=O)N3)c1,?,?,44.7µM*,i
N#Cc1c(-c2ccco2)no[n+]1[O-],.,.,10.3%,.
COc1ccccc1N1CCN(C(=O)Cn2c(=O)n3nc(-c4ccc(C)cc4)nc3c3ccccc32)CC1,-1.1%,-6.1%,-3.2%,8.7%
O=c1[nH]c(CCl)nc2sc3c(c12)CCC3,.,.,-2.6%,.
COc1cc(OC)cc(C(=O)Nc2ccc3nc4n(c(=O)c3c2)CCCCC4)c1,?,?,44.7µM*,-4.4%
CCCCCCCCCCCCCCCC[N+](C)(C)CC,.,.,25.1µM*,.
SMILES,p53null 32C tox,p53null 39C kill,NTMT1 inhibitor,SKOV3 invasion
CCCCN1C(C(=O)c2ccccc2)=C(OC(C)=O)c2ccccc2S1(=O)=O,?,5.01µM*,7.4%,-10.1%
Cc1c(C(=O)N2CCOc3ccc(-c4ccc(N)nc4)cc3C2)ccc(S(C)(=O)=O)c1F,.,.,50.1µM*!,.
COc1ccccc1Nc1nn2c(=O)c3ccc(C(=O)NCc4ccc(F)cc4)cc3nc2s1,-12.1%,3.98µM*,?,-13.5%
Cc1cc(C)cc(NC(=O)c2cc(S(=O)(=O)N3CCC(C)CC3)cn2C)c1,-10.7%,6.9%,89.1µM*,-19.3%
Cc1ccc(OCCn2c(CCNC(=O)c3cccc(C(F)(F)F)c3)nc3ccccc32)cc1,.,.,3.7%[57.5 µM],.
CC(C)(C)C(=O)Nc1ccc(-c2nc3ccccc3s2)cc1,0.501µM*,0.631µM*,?,?
Brc1sc2c(c1-c1nc3ccccc3s1)CCNC2,.,.,-17.5%,.
Clc1cccc(N2CCN(c3ncnc4c3nc3n4CCCC3)CC2)c1,-11.2%,-38.2%,50.1µM*,i
Oc1cc(CNC(=S)/C=C/c2cc(O)c(O)c(Br)c2)cc(O)c1O,.,.,44.7µM*,.
COc1ccc(Cl)cc1NC(=O)CSc1nnc2[nH]c(=O)cc(-c3ccccc3)n12,2.51µM*,9.6%,-19.2%,-3.1%
N#C/C(=C\c1ccc(-c2cc(Cl)ccc2Cl)o1)C(=O)Nc1ccccc1C(=O)O,4.7%,16.7%,10µM*,-29.8%
CCc1cccc(NC(=O)c2oc3ccc4c(c3c2C)C(=O)CC(C)(C)O4)c1,5.01µM*,5.01µM*,-4.2%,5.0%
Cc1ccc(S(=O)(=O)Nc2ccccc2C(=O)Nc2ccc(-c3ccccc3)nc2)cc1,.,.,15.9%,.
CCOCCCNC(=O)c1c[nH]c2ccc(S(=O)(=O)Nc3cccc(Cl)c3C)cc2c1=O,13.5%,-3.2%,89.1µM*,2.1%
Cn1cncc1[C@@](N)(c1ccc(Cl)cc1)c1ccc2c(c1)c(-c1cccc(Cl)c1)cc(=O)n2C,.,.,21.5µM*!,-2.2%
Cc1ccc2sc(-c3ccc(N)cc3)nc2c1,2µM*,1.58µM*,?,3.7%
CCCCS(=O)(=O)c1oc(-c2ccc(F)cc2)nc1S(=O)(=O)c1ccc(C)cc1,15.8µM*,?,?,-8.5%
CC1(C)OB(c2ccc(O)c3ncc(N4CCNCC4)cc23)OC1(C)C,.,.,79.4µM*,.
Cc1cc(OC(=O)c2cc(-c3ccc4c(c3)OCCO4)on2)ccc1Cl,-27.4%,15.8µM*,8.6%,i
O=C1NC(=O)/C(=C/c2ccc(-c3ccc(F)cc3O)o2)S1,.,.,35.5µM*,.
Cc1ccc(NCc2cccn2-c2nnc(N3CCC(C(=O)NC(C)C)CC3)s2)cc1,7.9%,-0.1%,89.1µM*,i
COc1ccc(OC)c(CCNC(=O)C(C)n2nc(C)c3c(C)n(-c4ccc(C)cc4)nc3c2=O)c1 (stereo not drawn),1.8%,-1.2%,89.1µM*,i
CN1CCCN=C1/C=C/c1cccs1,.,.,50.1µM*!,.
O=C(C1CC1)N1CCc2cc(Br)cc(S(=O)(=O)Nc3ccc(F)c(F)c3)c21,25.1µM*,12.6µM*,17.5%,34.5%
c1ccc(Nc2nc3ccccc3n3cnnc23)cc1,22.4%,22.2%,.,.
SMILES,p53null 32C tox,p53null 39C kill,NTMT1 inhibitor,SKOV3 invasion
Cc1ccc(CCNC(=O)c2ccc3c(c2)nc2n3CCOC2)cc1,-4.9%,-10.0%,9.4%,-20.7%
Nc1ccc(O)c(C(=O)O)c1,.,.,39.8µM*,.
CCC/C=C/C=C/C1CC(O)C(O)C(=O)C1CO (stereo not drawn),.,.,-15.2%[57.5 µM],.
CC(C)CCC[C@@H](C)[C@H]1CC[C@H]2[C@@H]3CC=C4C[C@@H](OC(=O)NCCN(C)C)CC[C@]4(C)[C@H]3CC[C@]12C,.,.,22.4µM*,.
CC1CCC(C(=O)Nc2ccc([S+](=O)([O-])Nc3nccs3)cc2)CC1 (stereo not drawn),.,.,21.7%,.
CCCc1cc(=O)n2[nH]c(-c3ccc(C)cc3)nc2n1,?,-30.5%,13.7%,-4.8%
CC(C)=CCC[C@](C)(O[C@@H]1O[C@H](CO[C@@H]2O[C@@H](CO)[C@H](O)[C@H]2O)[C@@H](O)[C@H](O)[C@H]1O)[C@H]1CC[C@]2(C)[C@@H]1[C@H](O)C[C@@H]1[C@@]3(C)CC[C@H](O[C@@H]4O[C@H](CO)[C@@H](O)[C@H](O)[C@H]4O[C@@H]4O[C@H](CO)[C@@H](O)[C@H](O)[C@H]4O)C(C)(C)[C@@H]3CC[C@]12C,.,.,26.3%[29.8 µM],.
CCS(=O)(=O)c1oc(-c2ccc(F)cc2)nc1S(=O)(=O)c1ccccc1,?,27.8%,1.8%,-7.7%
